Assay results: PubChem BioAssay (NCATS)
Inconclusive results are not listed. Activity calls are given as the source filed them. The call rests on the fitted dose curve; in most records, active means well fitted inhibition curve with a large enough effect; inconclusive means small, poorly fitted or top-dose-only effect; inactive means no such curve, though single readings can be large or run the other way.

What follows are molecules tested against Rap guanine nucleotide exchange factor 4 (Homo sapiens) (UniProt Q8WZA2) (assay: Confirmatory qHTS for antagonist of cAMP-regulated guanine nucleotide exchange factor 4 (EPAC2) (AID 1645885; further: nearly all actives have a fitted effect of over 25% in size)). Details: EPAC2 Rap1B-BODIPY-GDP exchange fluorescence, biochemical; series mostly up to 12.7 µM; activity change, negative = inhibition: at the top concentration.
Sequence of Rap guanine nucleotide exchange factor 4 (Homo sapiens) (Q8WZA2 whole entry, looked up): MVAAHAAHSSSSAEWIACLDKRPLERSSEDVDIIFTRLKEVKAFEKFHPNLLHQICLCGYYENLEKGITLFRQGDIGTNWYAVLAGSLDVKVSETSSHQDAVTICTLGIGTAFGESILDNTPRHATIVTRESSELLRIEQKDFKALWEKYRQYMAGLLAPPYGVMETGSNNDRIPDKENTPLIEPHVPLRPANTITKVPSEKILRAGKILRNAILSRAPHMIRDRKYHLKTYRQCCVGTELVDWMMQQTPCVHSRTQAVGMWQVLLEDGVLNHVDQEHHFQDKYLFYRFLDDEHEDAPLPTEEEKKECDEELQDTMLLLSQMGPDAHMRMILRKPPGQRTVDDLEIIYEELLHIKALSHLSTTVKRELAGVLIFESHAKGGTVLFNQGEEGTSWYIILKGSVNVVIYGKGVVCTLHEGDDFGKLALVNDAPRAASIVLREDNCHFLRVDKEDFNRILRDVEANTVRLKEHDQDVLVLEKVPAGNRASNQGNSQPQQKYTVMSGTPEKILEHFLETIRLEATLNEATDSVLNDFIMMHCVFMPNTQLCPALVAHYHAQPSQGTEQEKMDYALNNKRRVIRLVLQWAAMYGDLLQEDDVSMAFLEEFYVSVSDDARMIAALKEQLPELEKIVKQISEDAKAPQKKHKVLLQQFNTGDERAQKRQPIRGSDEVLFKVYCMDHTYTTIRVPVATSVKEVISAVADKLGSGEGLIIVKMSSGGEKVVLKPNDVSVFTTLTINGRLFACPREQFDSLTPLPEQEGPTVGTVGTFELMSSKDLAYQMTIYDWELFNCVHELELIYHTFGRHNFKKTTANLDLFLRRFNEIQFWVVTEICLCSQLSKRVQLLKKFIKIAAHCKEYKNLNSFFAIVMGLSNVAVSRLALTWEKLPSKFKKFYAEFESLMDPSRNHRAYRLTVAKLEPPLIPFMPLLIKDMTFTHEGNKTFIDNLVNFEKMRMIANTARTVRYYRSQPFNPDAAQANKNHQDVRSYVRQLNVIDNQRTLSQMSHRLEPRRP
On the % scale 0 is the no-effect control and ±100 the full control effect; potency means the concentration at half of the fitted maximal effect.

Row | SMILES | outcome | activity change, negative = inhibition | Potency
1 | O=C(c1ccccc1)N1CCN(CCc2ccccn2)CC1 | inactive [at 12.7 µM] | – | –
2 | Cc1ccnc(NS(=O)(=O)c2ccc(NC(=O)Cc3c(F)cccc3Cl)cc2)n1 | inactive | – | –
3 | CN1N=C(C(C)(C)C)CC1=O | – | -13.7% [at 114 µM] (inactive) | –
4 | COc1cc(/C=C2\SC(=S)N(NS(=O)(=O)c3ccc(C)cc3)C2=O)ccc1O | – | -24% (inactive) | –
5 | CCOc1ccc(/C(C)=N/NC(=O)C(OC)c2ccccc2)cc1 (stereo not given) | – | 50.6% [at 114 µM] (inactive) | –
6 | O=C(/C=C/c1ccc(Cl)cc1)Nc1nccs1 | – | -11.7% (inactive) | –
7 | Cc1ccc(Cl)cc1NC(=O)c1ccccc1OCC(=O)Nc1ccc(Cl)cc1 | – | -5.12% (inactive) | –
8 | CCNC(=O)COc1ccc(/C=C2\COc3ccccc3C2=O)cc1OC | – | -2.58% (inactive) | –
9 | CCOC(=O)c1c(C)nc2sc(C(N)=O)c(N)c2c1-c1ccccc1 | – | -16.9% (inactive) | –
10 | O=C(O)c1ccccc1NS(=O)(=O)c1ccc(N/N=C/c2ccc(O)c(O)c2)c([N+](=O)[O-])c1 | – | -10.9% (inactive) | –
11 | Cc1ccc(NC(=O)c2ccc(Cl)c(S(=O)(=O)N3CCc4ccccc43)c2)nc1 | – | -12.3% [at 114 µM] (inactive) | –
12 | COc1ccc(-c2onc3ccc(C(C)=O)cc23)cc1 | – | – | 19 µM (active)
13 | COC(=O)c1cc2sccc2n1Cc1c(C)cc(C)cc1C | – | -27.8% (inactive) | –
14 | CCOc1ccc(N2CC(c3nc4ccccc4n3Cc3cccc(Cl)c3)CC2=O)cc1 (stereo not given) | – | 9.91% (inactive) | –
15 | Cc1cc(-c2ccc(Br)s2)nc(-n2cccc2)n1 | – | -14.5% [at 114 µM] (inactive) | –
16 | O=C(Nc1cccc(Cl)c1)N(Cc1nc2ccccc2c(=O)[nH]1)Cc1cccs1 | – | -17% (inactive) | –
17 | C/C(=N\N1C(=O)c2ccccc2NC1c1ccco1)c1ccccc1O (stereo not given) | – | -27.7% [at 114 µM] (inactive) | –
18 | CCc1nnc(NS(=O)(=O)c2ccc(Nc3ccc([N+](=O)[O-])c4nonc34)cc2)s1 | – | 42% [at 114 µM] (inactive) | –
19 | CCOC(=O)c1ccccc1-c1csc(NS(=O)(=O)c2ccc(Cl)cc2)n1 | – | -14.9% (inactive) | –
20 | CC(OC(=O)CCN1C(=O)C2CC=CCC2C1=O)C(=O)Nc1cccc(C#N)c1 (stereo not given) | – | -1.04% (inactive) | –

Row | SMILES | outcome | activity change, negative = inhibition | Potency
21 | CC(C)c1ccc(NS(=O)(=O)c2cn(C)c(=O)n(C)c2=O)cc1 | – | – | 6.01 µM (active)
22 | CN(C)c1nc(Oc2ccc(=O)[nH]n2)nc(N2CCOCC2)n1 | – | 61.8% [at 114 µM] (inactive) | –
23 | Cc1ccc(NC(=O)c2ccc(Cl)cc2Cl)c(C(=O)c2ccccc2)c1 | inactive [at 12.7 µM] | – | –
24 | CC(C)(CNC(=O)Cc1ccc(NS(=O)(=O)c2cccc(C(F)(F)F)c2)cc1)N1CCOCC1 | – | -1.17% (inactive) | –
25 | C#CCOCCOCCOCCNc1nc(N2CCN(C(=O)[C@H](Cc3cc4ccccc4[nH]3)n3cc([C@@H](N)Cc4ccc(O)cc4)nn3)CC2)nc(N2CCN(C(=O)[C@H](Cc3cc4ccccc4[nH]3)n3cc([C@@H](N)CC(C)C)nn3)CC2)n1 | – | -5.2% (inactive) | –
26 | O=c1[nH]c([N+](=O)[O-])nn1C(c1ccccc1)c1ccccc1 | – | – | 26.9 µM (active)
27 | COc1cc(CNn2cnnc2)ccc1OCC(=O)NC(C)(C)C | – | -13.2% [at 114 µM] (inactive) | –
28 | CC(=O)Nc1ccc(NS(=O)(=O)c2cn(C)c(=O)n(C)c2=O)cc1 | – | -4.63% (inactive) | –
29 | CCc1noc(C)c1C(=O)N1CCCSC1=Nc1ccccc1C(C)C | – | 49.3% [at 114 µM] (inactive) | –
30 | COc1cccc(C(=O)C2=NN(C(C)=O)CC2c2ccco2)c1 (stereo not given) | inactive | – | –
31 | COC(=O)c1c(SC)nc2ccccc2c1OCc1ccc(Br)cc1 | – | 2.5% (inactive) | –
32 | CC(=Cc1ccccc1)C=C1SC(=S)N(CCCC(=O)Nc2ccc(C(=O)O)c(O)c2)C1=O | – | 50.6% [at 114 µM] (inactive) | –
33 | CC(C)CC1C(=O)N(Cc2cn(CCC3OCCO3)nn2)CCS(=O)(=O)N1Cc1ccc(-c2ccc(F)cc2)cc1 (stereo not given) | – | – | 4.26 µM (active)
34 | CCc1cc2c(-c3ccccc3)cc(=O)oc2cc1OCC(=O)NCC1CCC(C(=O)O)CC1 (stereo not given) | – | 50% [at 114 µM] (inactive) | –
35 | Cc1ccc(N2C(=O)c3ccccc3C2C(=O)c2ccc(O)cc2O)cc1 (stereo not given) | – | 75.9% [at 114 µM] (inactive) | –
36 | CCc1ccc(NC(=O)CSc2nnc(Cc3cccn3C)n2-c2ccc(OC)cc2)cc1 | – | -3.93% (inactive) | –
37 | CCc1ccc2c(c1)C(NC(C)=O)C(=O)N2CCN1CCOCC1 (stereo not given) | – | -26.2% [at 114 µM] (inactive) | –
38 | NC(=O)COC(=O)c1ccc(Cl)c(S(=O)(=O)N(Cc2ccccc2)c2ccc(Cl)cc2)c1 | – | -9.16% (inactive) | –
39 | COc1ccc(-c2nn(-c3ccccc3)cc2/C=N/n2cnnc2)cc1OC | – | 45.7% [at 114 µM] (inactive) | –
40 | C=CCOc1ccc(/C=C2\SC(=S)N(C(C(=O)O)c3ccccc3)C2=O)cc1 (stereo not given) | – | -10.2% (inactive) | –
